40 compounds from PubChem BioAssay (Tox21) can be followed below.

Records with an inconclusive call do not appear. Activity calls are given as the source filed them. Calls follow the shape of the dose curve; as a rule, active = well fitted cell-killing curve with a large enough effect in the repeat runs; inconclusive = weak or mixed curves, or effect the other way; inactive = flat fitted curve, though single readings scatter.
% is scaled to controls: 0 for no effect and ±100 for the full control effect.

A short description of the assay: qHTS assay to identify small molecule agonists of the sonic hedgehog signaling (Shh) pathway - cell viability counter screen (AID 1259366). Also: nearly all actives have a fitted effect of over 50% in size. The conditions noted are these: NIH/3T3 Gli1-Luc viability, CellTiter-Fluor, 24 h; series mostly up to 92.4 µM. The text has this: National Center for Advancing Translational Sciences [NCATS]
NIH Chemical Genomics Center [NCGC]
U.S. Environmental Protection Agency [EPA]
National Institutes of Environmental Health Sciences [NIEHS]
National Toxicology Program [NTP]
U.S. Food and Drug Administration [FDA]
The sonic hedgehog (Shh) pathway is essential for normal embryonic development. Dysregulation of the Shh pathway can cause severe developmental defects in organs. Therefore chemicals that interfere with the pathway are potential developmental toxicants. A cell line designated 3T3Gli1-Luc (DMB/OARSA/CFSAN/FDA, Laurel, MD), a NIH/3T3 derived clone containing stably integrated Gli1-Luc reporter is used to detect chemical interference of the Shh pathway, by changes in the expression of the firefly Luc gene under the control of the Gli1 transcriptional response element. This cell line was used to screen Tox21 libraries for identifying and prioritizing the potential developmental toxicants that interfere Shh pathway. The cytotoxicity of the compounds was tested in parallel by measuring the cell viability using CellTiter-Fluor assay system (Promega, Madison, WI) in the same wells.
Tox21 Assay Protocol Summary:
3T3 Gli1-Luc cells were dispensed at 2,000 per well in 5uL of culture medium into white solid bottom 1536-well plates (Greiner Bio-One, Monroe, NC) using a Multidrop Combi (Thermo Scientific, Waltham, MA) dispenser. The assay plates were incubated at 37 C and 5% CO2 for 4hr, and then 23nL of compounds dissolved in DMSO and positive control were transferred using a Pintool station (Wako, San Diego, CA). The assay plates were incubated at 37C and 5% CO2 for 24hr. For viability read, after 23hr of compound treatment, 1uL of CellTiter-Fluor reagent (Promega Corporation, Madison, WI) was added to each well of the assay plates using Flying Reagent Dispenser (FRD, Aurora Discovery, San Diego, CA) and incubated the assay plates at 37C for 1hr. The fluorescence signal was quantified using a ViewLux plate reader (Perkin Elmer, Shelton, CT).
With `CCN(CC)CC(=O)Oc1ccc(NC(C)=O)cc1`, the compound was called inactive.

Consider `CCCC[O][Al]([O]CCCC)[O]CCCC`, for which the call was inactive.

In the case of `COc1cc(NS(=O)(=O)c2ccc(N)cc2)ncn1`, the compound was classed as inactive.

As for `COc1ccc2cc(CCC(C)=O)ccc2c1`, the call was inactive.

As to `CC(C)(C)NCC(O)COc1cccc2c1CCC(=O)N2` (stereo not given), the compound was called inactive.

Turning to `CCCCCCC(O)CO` (stereo not given), the compound was classed as inactive.

For the compound `CC(=O)SC[C@@H](C)C(=O)N1CCC[C@H]1C(=O)N[C@@H](Cc1ccccc1)C(=O)O`, the compound was called inactive.

`Cc1cc(C)c(C)c(C)c1`: the outcome was inactive.

For the compound `C[C@H]1COc2c(C3(N)CC3)c(F)cc3c(=O)c(C(=O)O)cn1c23`, the call was inactive.

Take `CCN1CCN(C(=O)N[C@@H](C(=O)N[C@@H]2C(=O)N3[C@@H]2SC(C)(C)[C@H]3C(=O)O)c2ccccc2)C(=O)C1=O`: the result was inactive.

Take `COC(=O)c1c(C)cc(O)c(C)c1O`: the outcome was inactive.

As for `Cc1ccc(O)c(C(=O)c2ccccc2)c1`, the compound was called inactive.

Take `Nc1ccc(C(=O)NCC(=O)O)cc1`: the result was inactive.

For the compound `O=C(c1ccccc1)c1cccc(O)c1`, the compound was classed as inactive.

For `O=C(O)/C=C(\CC(=O)O)C(=O)O`, the call was inactive.

For `C=CCCCCCCCCOC(C)=O`, the compound was classed as inactive.

Turning to `CCCCCCCCS(=O)(=O)O`, the compound was called inactive.

On to `COc1cc(OC)cc(OC)c1`, for which the outcome was inactive.

`O=Cc1ccc(C(=O)O)cc1`: the result was inactive.

For `C/C=C(\C)C(=O)OC/C=C(\C)CCC=C(C)C`, the outcome was inactive.

With `C=CCN1CCc2nc(N)sc2CC1`, the compound was called inactive.

As to `O=c1[nH]c(=O)c2cn[nH]c2[nH]1`, the compound was classed as inactive.

`CC(O)CCCCn1c(=O)c2c(ncn2C)n(C)c1=O` (stereo not given): the outcome was inactive.

`CC(C)c1cc(C(C)C)cc(C(C)C)c1`: the compound was classed as inactive.

On to `CCCCC(CC)COC(=O)CC#N` (stereo not given), for which the compound was classed as inactive.

On to `CC(C)C[P+](C)(CC(C)C)CC(C)C`, for which the compound was classed as inactive.

Turning to `NS(=O)(=O)c1cc2c(cc1C(F)(F)F)NCNS2(=O)=O`, the compound was called inactive.

On to `CCC(C)SSC(C)CC` (stereo not given), for which the result was inactive.

Turning to `CC(C)C(=O)Nc1cccc(C2CN3CCSC3=N2)c1` (stereo not given), the outcome was inactive.

In the case of `CCCCCCCCCCCCCCCC(=O)OC`, the viability change, negative = cytotoxic is 4.58% [at 19 µM] (inactive).

Take `C[C@@H]1CCC[C@H](C)N1CCCC(O)(c1ccccc1)c1ccccn1` (stereo not given in full): the call was inactive.

Turning to `CC(CC(=O)Cl)CC(C)(C)C` (stereo not given), the compound was called inactive.

For `N=C(N)N1CCc2ccccc2C1`, the viability change, negative = cytotoxic is 2.39% [at 8.39 µM] (inactive).

Take `COc1cc2nc(N3CCN(C(=O)C4CCCO4)CC3)nc(N)c2cc1OC` (stereo not given): the result was inactive.

Consider `C=CC(=O)OCC[N+](C)(C)C`, for which the outcome was inactive.

With `N=C(N)N`, the call was inactive.

Take `CN(C)c1ccncc1`: the call was inactive.

In the case of `O=S(=O)(O)CC(O)CCl` (stereo not given), the compound was classed as inactive.

Take `O=CN1CCCCC1`: the call was inactive.

Turning to `C/C(=N\O)c1ccc(OCC(=O)N2CCCCC2)cc1`, the outcome was inactive.
